An excerpt weighted towards active compounds, which were near 0.77% of everything screened.
TbPYK inhibitor = qHTS of Trypanosoma Brucei Inhibitors | pyruvate kinase (Trypanosoma brucei), Q57TT1 | TbPYK enzyme, Kinase-Glo Plus ATP luminescence, 45 min | Potency, µM (doses to about 76.8 µM), without a hit: at the highest dose activity, negative = inhibition, hits mostly inhibitors | 410,000 compounds, 0.12% hits | AID 624173, 2012; further: potency means the concentration at half of the fitted maximal effect; on the % scale 0 is the no-effect control and ±100 the full control effect; nearly all actives have a fitted effect of over 50% in size
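T. brucei PYK with substrate was exposed to pin-transferred compounds across a concentration series, then started with 130 uM ADP (final). After 45 min at room temperature, Kinase-Glo Plus luminescence was read, normalized and curve-fitted.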
RE007 growth inh = qHTS Assay for Inhibitors of the HIV-1 protein Vpr | S. pombe RE007 Vpr strain, BacTiter-Glo ATP luminescence, 24 h | Potency, µM (doses to about 92.2 µM), without a hit: at the top dose activity change, negative = less growth, usual class: inhibitors | 360,000 compounds, 0.21% hits | AID 651644, 2012; active means well fitted falling curve with a large enough effect; inconclusive means small, poorly fitted or top-dose-only effect; inactive means no such curve, though single readings can be large or run the other way; further: potency means the concentration at half of the fitted maximal effect; on the % scale 0 is the no-effect control and ±100 the full control effect; nearly all actives have a fitted effect of over 50% in size
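Fission yeast RE007 carrying one integrated HIV-1 vpr copy, seeded at OD 0.01 in PMG+AL medium with 23 nL pinned compound. Grown 24 h at 30 degrees; viability read by BacTiter-Glo luminescence after 5 min.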
NS1 function inh = qHTS Assay for Inhibitors of Influenza NS1 Protein Function; Potency, µM (top dose mostly 46.1 µM), for the others: at the highest dose activity, positive = more growth; 270,000 compounds, 0.4% hits; calls by dose curve; further: potency means the concentration at half of the fitted maximal effect; actives are rising curves; nearly all actives have a fitted effect of over 50% in size
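S. cerevisiae expressing influenza A NS1, grown in glucose, washed, then diluted 1:100 into pH 6.0 -URA galactose medium with 23 nl compound. Growth recovery read as OD600; NS1-free strain serves as control.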
LmPK inh = qHTS Assay for Inhibitors of Leishmania Mexicana Pyruvate Kinase (LmPK); Q27686; purified LmPK, Kinase-Glo ATP luminescence, 1 h; Potency, µM (doses to about 57.5 µM), for inactives: top-dose activity change, negative = inhibition, most hits filed as inhibitors; 290,000 compounds, 0.37% hits; AID 1721, 2009; further: potency means the concentration at half of the fitted maximal effect; on the % scale 0 is the no-effect control and ±100 the full control effect
Target sequence (Q27686 whole entry, looked up): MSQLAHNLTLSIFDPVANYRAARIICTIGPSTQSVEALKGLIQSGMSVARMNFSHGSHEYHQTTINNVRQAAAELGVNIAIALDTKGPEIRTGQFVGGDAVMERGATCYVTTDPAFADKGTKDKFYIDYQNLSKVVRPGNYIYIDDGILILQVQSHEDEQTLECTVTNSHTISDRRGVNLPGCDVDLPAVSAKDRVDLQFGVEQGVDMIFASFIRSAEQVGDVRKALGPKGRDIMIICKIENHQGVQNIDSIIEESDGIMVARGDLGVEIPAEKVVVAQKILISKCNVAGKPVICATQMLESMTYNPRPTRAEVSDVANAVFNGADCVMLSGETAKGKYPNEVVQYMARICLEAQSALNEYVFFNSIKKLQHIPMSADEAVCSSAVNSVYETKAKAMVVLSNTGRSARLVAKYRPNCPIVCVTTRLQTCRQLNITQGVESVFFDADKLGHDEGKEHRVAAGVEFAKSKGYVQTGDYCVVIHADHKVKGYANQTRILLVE
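Kinase-Glo luminescence read after 1 h RT reaction of 0.1 nM LmPK with 0.5 mM PEP and 0.1 mM ADP. Activity scaled between uninhibited and enzyme-free controls.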
Flu NS1 inh = Assay for Inhibitors of Influenza NS1 Protein Function: Hit Validation. shares compounds with NS1 function inh. influenza NS1 function cell assay, 15-point titration. activity change, negative = inhibition, % at 32.9 µM. 1,400 tested, under 10 active. AID 492980, 2010; calls by dose curve; further: 0% is about no effect
PR8 titer = Assay for Inhibitors of Influenza NS1 Protein Function: Influenza virus replication assay in MDCK cells infected with virus A/PR/8/34. shares compounds with NS1 function inh. MDCK infected influenza A/PR/8/34, virus titer TCID50; active compounds read low. virus titer (log TCID50), log10 TCID50 at 5 µM. 95 compounds, 30% hits. AID 504647, 2011; call rule not given here
An asterisk follows results filed as active; ? = inconclusive; / = no result shown; [ ] = remark or other dose. Unless noted, the call rests on the fitted dose curve; in most records, active means well fitted curve in the direction sought with a large enough effect; inconclusive means small, poorly fitted or top-dose-only effect, or another doubt; inactive means no such curve, though single readings can be large; an effect the other way counts as inactive or inconclusive.

SMILES | TbPYK inhibitor | RE007 growth inh | NS1 function inh | LmPK inh | Flu NS1 inh | others
Cc1cccc(N2CCN(C(=O)c3cnn(-c4ccccc4Cl)c3C3CCN(C(=O)OC(C)(C)C)CC3)CC2C)c1 (stereo unspecified) | -1% | / | / | / | /
COc1cc(CNc2ccc3[nH]c(=O)[nH]c3c2)cc(Br)c1OCc1ccccc1F | -11% | 9% | 0.79µM* | -2% | -3
COC(=O)c1c(-c2cccs2)csc1NC(=O)c1ccc(Cl)cc1 | -29% | / | / | / | /
COc1cc(NS(=O)(=O)c2ccc(NC(=S)NC(=O)c3cccs3)cc2)nc(OC)n1 | -9% | ? | ? | 11% | /
CCOC(=O)N1CCC(NC(=O)c2ccc3c(c2)sc2nc(-c4ccccc4)cn23)CC1 | -4% | -7% | ? | 1% | -12 | PR8 titer=7.5*
Cc1ccc(-n2c(Cn3cnc4ccccc43)nnc2SCC(=O)O)cc1 | -6% | 7% | 5% | -7% | /
O=C(CN1CCNCC1)NC1CCCCC1 | -10% | / | / | / | /
COc1cccc(CNC(=O)c2ccc3c(c2)nc2n3CCC(C)C2)c1OC (stereo unspecified) | -20% | / | / | / | /
Cc1ccc(SCc2c(C(=O)N/N=C/c3ccco3)nnn2-c2nonc2N)cc1 | 4% | 4% | / | / | /
CC1CCc2nc(NC(=O)CSc3nc4ccccc4o3)sc2C1 (stereo unspecified) | 1% | 1% | 1% | 9% | /
CCc1ccc(N=C2NC(=O)/C(=C/c3ccc(OCC(=O)O)c(OC)c3)S2)cc1 | -6% | 2% | 11µM* | -3% | 46
Cc1ccc(C(=O)NNC(=O)c2ccccc2)cc1S(=O)(=O)N1CCCCC1 | -3% | -9% | / | / | /
COc1ccc2[nH]c3c(c2c1)CCN1C(=O)C(CC(=O)NC(C)(C)C)C[C@H](C(=O)N2CCCCC2)[C@@]31CCc1ccccc1 (stereo partly specified) | 4% | 8% | / | / | /
Cc1cc(C(=O)O)cc(S(=O)(=O)Nc2ccccc2C(=O)NC(C)c2ccccc2)c1C (stereo unspecified) | -9% | -13% | 7.9µM* | 2% | 31
Cc1cc(C)n2c(SCC(=O)N3CCN(S(=O)(=O)c4ccc(Cl)cc4)CC3)nnc2n1 | -3% | 7% | 10µM* | 6% | 0
C=CCn1c(-c2oc3nc(-c4ccccc4)cc(-c4ccccc4)c3c2N)n[nH]c1=S | -5% | 51% | 1.1µM* | 2% | -7
CCCCc1n[nH]c2c1/C(=N/O)CC(c1ccccc1)C2 (stereo unspecified) | -10% | -16% | ? | 0% | 8
COC(=O)CN1C(=S)N(Cc2ccccc2)C(=O)C1CC(=O)Nc1ccc(Br)cc1 (stereo unspecified) | 1% | 22% | 11µM* | 3% | -31
COc1cc(C(=O)Nc2ccc(O)cc2)ccc1OC(C)=O | 0% | 1% | -2% | ? | /
Cc1cccc(C)c1NC(=O)CC12CCCN1CCC2 | 3% | / | / | / | /
COc1cc2cc(CN(CCc3ccccc3C)C(=S)NCCCN(C)C)c(=O)[nH]c2cc1OC | -7% | 4% | 7% | 4% | /
CCOC(=O)C1=C(CSc2nc(-c3ccccc3)ccc2C#N)OC(N)=C(C#N)C1c1cccnc1 (stereo unspecified) | ? | 2% | 10µM* | -10% | 1
Cc1ccc(/C=N/NC(=O)NC23CC4CC(CC(C4)C2)C3)o1 | -9% | 23% | 1% | 6% | /
O=[N+]([O-])c1ccc(S(=O)(=O)N/N=C/c2ccc3c(c2)OCO3)cc1 | -2% | 10% | -11% | 0% | /
O=C(NCc1ccco1)C1CCCN(S(=O)(=O)c2ccc(-n3cnnn3)cc2)C1 (stereo unspecified) | 4% | -9% | 4µM* | -1% | 23
SMILES | TbPYK inhibitor | RE007 growth inh | NS1 function inh | LmPK inh | Flu NS1 inh | others
COc1ccccc1CNS(=O)(=O)c1c(C(=O)N2CCCCC2)c(C)n(C)c1C | -1% | 11% | 3% | 3% | /
COc1cc(/C=N/NC(=O)c2cc3ccccc3cc2O)ccc1OCCN1CCCCC1 | -17% | -16% | 11µM* | 2% | -24
COc1ccc(NS(=O)(=O)c2cc(NC(=O)/C=C/c3cc(OC)ccc3OC)ccc2N2CCCCC2)cc1 | -7% | ? | 10µM* | 1% | 17
CCN(CC)C(=O)CSC1=Nc2ccccc2C2=NC(c3ccccc3)C(=O)N12 (stereo unspecified) | 2% | 13% | 2.8µM* | -7% | -1
COc1ccc(CNc2cccc3[nH]c(C(F)(F)F)nc23)cc1OC | -23% | / | ? | 8% | /
CC(Sc1nc2cc([N+](=O)[O-])ccc2n1-c1ccc(F)cc1)C(=O)NCc1ccc2c(c1)OCO2 (stereo unspecified) | ? | -7% | ? | 5% | /
CCc1ccc(OC(C)C(=O)Nc2c(C(=O)c3ccccc3)oc3ccccc23)cc1 (stereo unspecified) | -13% | / | / | / | /
O=C(CSc1nc2c([nH]c3ccccc32)c(=O)n1-c1cccc(C(F)(F)F)c1)N1CCc2ccccc21 | -5% | / | / | / | /
Cc1[nH]n(-c2ncc(-c3ccccc3)s2)c(=O)c1C(c1ccc(Br)cc1)C(C#N)C#N (stereo unspecified) | -18% | -11% | 4.5µM* | 1% | -21
O=C(Nc1cccc2ccccc12)c1ccccc1NS(=O)(=O)c1cccc2cccnc12 | 3% | 23% | 11µM* | -1% | ?
O=C(Nc1ccccc1N1CCN(c2ccc(F)cc2)CC1)c1ccccc1 | 0% | -3% | ? | 0% | -27
COC(=O)c1cccc(C23CC4(C2)[C@H](CN(Cc2cccnc2)[C@@H]4c2ccccc2)C3c2ccc(C(F)(F)F)cc2)c1 (stereo partly specified) | 2% | 19% | 8.9µM* | 3% | 2
COC(=O)Cn1c(CN2CCC(Cc3ccccc3)CC2)nc2c1c(=O)n(C)c(=O)n2C | -8% | -7% | ? | 8% | -34
Cc1ccccc1Cn1c(=O)n(CC2CCC(C(=O)N3CCC(C)CC3)CC2)c(=O)c2sccc21 (stereo unspecified) | 0% | / | / | / | /
CCOC(=O)c1ccc(NC(=O)CC(=O)Nc2ccc3nc4n(c(=O)c3c2)CCCCC4)cc1 | -4% | / | / | / | /
CCC/C(=N/NC(=O)c1ccc2c(c1)OCO2)c1cccs1 | 4% | -6% | ? | 2% | -15
Cc1cccc(NC(=S)/N=C(\N)Nc2nc(C)c3ccccc3n2)c1 | 1% | 0% | 10µM* | 3% | -37
